Results from PubChem BioAssay (NCI).
This is part of a sample that, as a whole, favours compounds with a hit. Of some 79,000 tested, about 15% had one in any assay. The source made the active and inactive calls. No stated cut-off is given here; in the data, active means growth inhibition above about 70%; inactive means the rest.

What was measured:
[1] = NCI Yeast Anticancer Drug Screen. Data for the rad50 strain (AID 155);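 further: 0% = growth of vehicle-only cultures of the same strain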; settings: S. cerevisiae rad50 strain growth inhibition; at 50.0 µM; stronger effect = higher value
Procedure, shortened: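 Cells are treated with compound, grown, and their growth is then scored against vehicle-only cultures of the same repair-deficient yeast strain.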

[2] = NCI Yeast Anticancer Drug Screen. Data for the mec2-1 strain (AID 157); settings: S. cerevisiae mec2-1 strain, at 50.0 µM, stronger effect = higher value
Procedure, shortened: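 Each compound was tested on mec2-1 yeast, a strain altered in DNA damage repair or cell cycle control. Growth inhibition is reported relative to vehicle.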

[3] = NCI Yeast Anticancer Drug Screen. Data for the sgs1 mgt1 strain (AID 161);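 further: 0% = growth of cultures given vehicle only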; settings: S. cerevisiae sgs1 mgt1 strain, at 50.0 µM, stronger effect = higher value
Procedure, shortened: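 Read-out: growth inhibition vs vehicle controls. Cells: mutant yeast strain deficient in DNA damage repair.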

[4] = NCI Yeast Anticancer Drug Screen. Data for the cln2 rad14 strain (AID 165);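 further: 0% = growth equal to vehicle treated cultures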; settings: S. cerevisiae cln2 rad14 strain, at 50.0 µM, stronger effect = higher value
Procedure, shortened: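 Test compounds were added to cln2 rad14 yeast cultures; inhibition of growth was then determined by comparison with vehicle treatment.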

[5] = NCI Yeast Anticancer Drug Screen. Data for the mlh1 rad18 strain (AID 175); settings: S. cerevisiae mlh1 rad18 strain growth inhibition; at 50.0 µM; stronger effect = higher value
Procedure, shortened: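 Inhibition values reflect reduced growth of mutant yeast versus vehicle-treated controls following compound exposure; the mutations affect DNA damage repair.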

[6] = NCI Yeast Anticancer Drug Screen. Data for the bub3 strain (AID 167); settings: S. cerevisiae bub3 mutant strain, at 50.0 µM, stronger effect = higher value
Procedure, shortened: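 Part of a panel of yeast mutants defective in DNA damage repair or cell cycle regulation. Each strain is grown with compound, and inhibition is calculated relative to solvent-treated cultures.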

Measured: growth inhibition

CSCNC(=S)Nc1ccc(Cl)c(Cl)c1
inactive: [1] 59.2% | [2] 45% | [3] 35% | [4] 23.4% | [5] 61.3%

CC(=O)OCC1OC(n2cccnc2=O)C(OC(C)=O)C1OC(C)=O (configuration not stated)
inactive: [1] -0.55% | [2] 2.75% | [3] 2.25% | [4] 7.8% | [6] 8.7% | [5] 0.9%

CC1=CC(=O)N(n2c(-c3ccccc3)n[nH]c2=O)C1=O
inactive: [1] -26.9% | [2] -12.9% | [3] -4.45% | [4] 7.95% | [5] 5.3%

Nc1c(Cl)ncnc1Cl
inactive: [1] -13.8% | [2] 8.3% | [3] -16.4% | [4] -0.65% | [5] -39.7%

Cc1cc2c(c(C(N)=O)c1C)-c1cccc(Cl)c1C2=O
inactive: [1] 13.1% | [2] 12.2% | [3] 9.7% | [4] 11% | [5] -1.3%

OCCCCCCO
inactive: [1] -2.55% | [2] -15.6% | [3] 16.1% | [4] -16.7% | [5] 12.3%

CN(C)CC(O)CO (configuration not stated)
inactive: [1] 38.5% | [2] -4% | [3] -6.5% | [4] -45.1% | [5] 22%

COc1ccc2[nH]cc(CN3CCC(CO)(c4ccccc4)CC3)c2c1
inactive: [1] 13.4% | [2] 1.2% | [3] -16.4% | [4] 6.9% | [5] 3.55%

COc1cc(C2OCCO2)ccc1O
inactive: [1] 12.8% | [2] 7.05% | [3] -0.35% | [4] 39% | [5] -11%

O=C(O)/C=C/C(=O)Nc1ccccc1NC(=O)/C=C/C(=O)O
inactive: [1] 15.2% | [2] 16.2% | [3] 31.2% | [4] 27.8% | [5] -1.9%

Nc1ncnc2nc(N3CCN(CCO)CC3)[nH]c12
inactive: [1] 9.45% | [2] -8.75% | [3] -34.1% | [4] -29.5% | [5] -12.5%

Cc1cc(C)c(Br)cc1C
inactive: [1] 4.9% | [2] 15% | [3] 5.8% | [4] 3.4% | [6] 3% | [5] -5.35%

CN(C)c1ccc(/C=C(\C#N)c2ccccc2Br)cc1
inactive: [1] 0.15% | [2] -10.5% | [3] 15.7% | [4] -28.2% | [5] 3.95%

CC1=CC(NCCC(=O)O)NC(=O)N1 (configuration not stated)
inactive: [1] 4.25% | [2] -6.2% | [3] -18.1% | [4] -62.6% | [6] -1.75% | [5] -1.85%

Nc1nc(-c2ccccn2)cc(-c2cc(-c3ccccn3)nc(N)n2)n1
inactive: [1] -12.1% | [2] -11.6% | [3] -18.2% | [4] -0.7% | [5] 6.25%

O=C(O)C#Cc1ccc(Cl)cc1
inactive: [1] -20.1% | [2] -23.8% | [3] -17.6% | [4] -9.05% | [6] -24.4% | [5] -13.6%

CC(C)CCc1ccc2ccc3cccc4ccc1c2c34
inactive: [1] -17.6% | [2] 3.55% | [3] -1.15% | [4] -26.3% | [5] -8.1%

c1ccc2c(c1)C1CCCCCC21N1CCOCC1 (configuration not stated)
inactive: [1] 18% | [2] 1.05% | [3] -14.4% | [4] -5.45% | [5] 7.6%

CN(C)c1ncnc2c1cnn2-c1ccccc1
inactive: [1] -4.45% | [2] -4.35% | [3] 0.2% | [4] -40.8% | [5] -3.15%

Nc1cccc(S(=O)(=O)Nc2c(N)nc(SCC(=O)O)[nH]c2=O)c1
inactive: [1] -15% | [2] -15.8% | [3] -19.7% | [4] -9.3% | [5] 21.6%

O=S(NOCc1ccccc1)c1ccccc1 (configuration not stated)
inactive: [1] 13.3% | [2] 24.2% | [3] 3.95% | [4] -31.8% | [5] 9.75%

CC/C(C)=C1\OC(=O)C(C)C(O)C(Cc2cccnc2)NC(=O)C(NC(=O)c2ncccc2O)C(C)OC1=O (configuration not stated)
inactive: [1] -4.45% | [2] 3.7% | [3] 0.45% | [4] -10.4% | [5] -14.9%

[CH3][Sn]([CH3])([N](c1ccccn1)c1ccccn1)[N](c1ccccn1)c1ccccn1
inactive: [1] -8.85% | [2] 2.7% | [3] 17% | [4] -17.3% | [5] -21.4%

O=C1/C(=C/c2ccccc2)CN(C(=O)/C=C/c2ccccc2)C/C1=C\c1ccccc1
inactive: [1] -23.6% | [2] -19.8% | [3] -52% | [4] -8.15% | [5] -33.2%

CC(=O)CC(C)(C)N
inactive: [1] -0.1% | [2] -9.7% | [3] -1.4% | [4] -6.05% | [5] -2.1%

CCCCN(CCCC)C(=O)/C=C\C(=O)O
inactive: [1] -6.6% | [2] 1% | [3] -0.2% | [4] 28.1% | [6] -1.2% | [5] 4.9%

CC(CN(C)C)CN1c2ccccc2Sc2ccccc21 (configuration not stated)
inactive: [1] -6.7% | [2] -2.4% | [3] -7% | [4] -2.95% | [5] 8.35%

C=C(C)COc1ccc(Nc2ccccc2)cc1
inactive: [1] 5.7% | [2] 18.4% | [3] 22% | [4] 6.65% | [5] 34%

CC(C)=NOC(C)C(=O)O (configuration not stated)
inactive: [1] -11.9% | [2] 18.2% | [3] -24.4% | [4] 10.2% | [6] -0.9% | [5] -3.15%

COC(=O)/C(=N\NC(=S)NN)C(C(=O)C(=O)Nc1ccccc1C(N)=O)c1nc2ccccc2[nH]c1=O (configuration not stated)
inactive: [1] 24.9% | [2] 6.9% | [3] 14.9% | [4] -42.5% | [6] -4.5% | [5] 23.1%

OC(CC1CCCC(CC(O)c2ccccc2)N1CCc1ccccc1)c1ccccc1 (configuration not stated)
inactive: [1] 24.8% | [2] -1.3% | [3] 22.4% | [4] 35.4% | [5] 21.2%

COc1ccccc1C1CCCCC1SCC(=O)O (configuration not stated)
inactive: [1] 19.4% | [2] 11.7% | [3] 2.05% | [4] 9.35% | [5] -18.4%

COc1cc(C=O)cc([N+](=O)[O-])c1O
inactive: [1] -2.2% | [2] -9.75% | [3] -2.2% | [4] 1.05% | [5] -6.1%

C=CCSc1ncnc2nc[nH]c12
inactive: [1] 7.9% | [2] -1.3% | [3] 1.55% | [4] -3.15% | [5] 9.1%

Cc1cc2c(c(=O)o1)C(C)CC(c1c(O)cc(C)oc1=O)O2 (configuration not stated)
inactive: [1] 15.3% | [2] 5.35% | [3] 16.8% | [4] 5.85% | [5] 20.6%

Cc1ncc(Cl)c2cc3ccccc3cc12
inactive: [1] -2.4% | [2] 2.1% | [3] -0.7% | [4] -24.6% | [5] -7.55%

O=C(O)C(Nc1ccccc1)c1ccccc1 (configuration not stated)
inactive: [1] 13.4% | [2] 3.75% | [3] 9.45% | [6] 4.65% | [5] -6.95%

CCOCCC(=O)O
inactive: [1] 26.1% | [2] 6.3% | [3] -7% | [6] 18.1% | [5] 6.15%

CCOC(=O)C(=O)C(/C(=N/N(C)C)C(=O)Nc1ccc(C)cc1C)c1nc2ccccc2[nH]c1=O (configuration not stated)
inactive: [1] -21.7% | [2] -22.1% | [3] 3.8% | [6] 1% | [5] 12.5%

Oc1ccc(-c2ccc(O)cc2O)c(O)c1
inactive: [1] -1.45% | [2] -20.9% | [3] -1.85% | [6] 0.35% | [5] 14.2%

COC(=O)C(=O)C(C(=O)C(=O)Nc1cc(C)ccc1C)c1nc2ccccc2[nH]c1=O (configuration not stated)
inactive: [1] 13% | [2] -11.9% | [3] 14.4% | [6] -13.7% | [5] 9.4%

N#CCCNCCC[Si]12OCCN(CCO1)CCO2
inactive: [1] 6.5% | [2] 1.35% | [3] 10.5% | [6] 7.15% | [5] 2.4%

NNc1nc2ccccc2c(=O)n1NC(=O)C(=O)Nc1cccc(C(F)(F)F)c1
inactive: [1] -0.35% | [2] 17.6% | [3] -3.9% | [6] -6.15% | [5] 31.4%
